Reference: the supplement of paper PMC11732987, “Enantioselective OTUD7B fragment discovery through chemoproteomics screening and high-throughput optimisation” (Communications Chemistry, 2025)

Columns and labels:
Assay in all cases: log2 ratio of Biotin-Ahx-Ub-VS probe labelling (fragment/DMSO); higher = less target engagement (more negative = stronger competition), active = hit call of the paper (q ≤ 0.05, log2 ratio ≤ -1)
Conditions in all cases: compound concentration: 200 uM; treatment time: 3 h
USP34 = USP34 (UniProt Q70CQ2)
How it was run: (§1)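 Labelled DUBs from HEK293T lysate were NeutrAvidin-enriched, digested with LysC and trypsin, and run by diaPASEF LC-MS/MS. Before that, each 495 µg sample in Tris/CHAPS/IGEPAL buffer with protease inhibitors was treated in triplicate with fragment at 200 µM or vehicle for 3 h, then with Biotin-Ahx-Ub-VS at 0.5 µM final for 1 h. Values are average log2 ratios of fragment over vehicle by unpaired t-test, based on global-median-normalised Spectronaut label-free quantities from proteins with ≥2 unique peptides.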

USP36 = biological target: T1, USP36 (UniProt Q9P275)
T1 sequence (whole entry): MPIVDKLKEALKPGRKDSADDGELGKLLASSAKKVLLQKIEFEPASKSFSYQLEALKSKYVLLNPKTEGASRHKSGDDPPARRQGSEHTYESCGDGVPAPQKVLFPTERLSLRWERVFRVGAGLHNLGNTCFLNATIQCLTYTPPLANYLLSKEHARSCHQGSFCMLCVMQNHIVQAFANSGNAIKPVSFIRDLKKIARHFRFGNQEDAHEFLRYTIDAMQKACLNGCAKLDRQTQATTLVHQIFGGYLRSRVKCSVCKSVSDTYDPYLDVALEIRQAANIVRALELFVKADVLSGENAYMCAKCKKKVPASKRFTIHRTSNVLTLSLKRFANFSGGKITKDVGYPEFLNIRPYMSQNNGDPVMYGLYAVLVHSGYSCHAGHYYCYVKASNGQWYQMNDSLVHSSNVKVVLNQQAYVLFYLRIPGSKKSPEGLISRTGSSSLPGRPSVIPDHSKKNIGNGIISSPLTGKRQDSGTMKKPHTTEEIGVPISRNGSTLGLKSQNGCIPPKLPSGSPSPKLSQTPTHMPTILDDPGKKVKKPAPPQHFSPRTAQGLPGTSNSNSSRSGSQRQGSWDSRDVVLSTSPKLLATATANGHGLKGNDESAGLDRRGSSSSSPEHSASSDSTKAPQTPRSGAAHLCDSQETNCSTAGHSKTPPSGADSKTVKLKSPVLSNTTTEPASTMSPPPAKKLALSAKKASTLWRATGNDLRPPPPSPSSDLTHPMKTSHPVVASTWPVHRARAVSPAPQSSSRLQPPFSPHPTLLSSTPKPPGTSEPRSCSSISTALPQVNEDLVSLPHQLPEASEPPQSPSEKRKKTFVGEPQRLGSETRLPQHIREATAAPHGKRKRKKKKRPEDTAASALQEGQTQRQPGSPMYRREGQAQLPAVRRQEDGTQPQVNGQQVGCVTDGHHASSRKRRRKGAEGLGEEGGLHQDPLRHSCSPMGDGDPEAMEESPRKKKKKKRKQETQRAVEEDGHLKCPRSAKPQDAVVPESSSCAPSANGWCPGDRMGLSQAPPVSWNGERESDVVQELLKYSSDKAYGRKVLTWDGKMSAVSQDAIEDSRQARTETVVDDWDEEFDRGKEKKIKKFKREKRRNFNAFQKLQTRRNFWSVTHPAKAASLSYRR
How it was run: as §1

USP38 = biological target: T2, USP38 (UniProt Q8NB14)
T2 sequence (whole entry): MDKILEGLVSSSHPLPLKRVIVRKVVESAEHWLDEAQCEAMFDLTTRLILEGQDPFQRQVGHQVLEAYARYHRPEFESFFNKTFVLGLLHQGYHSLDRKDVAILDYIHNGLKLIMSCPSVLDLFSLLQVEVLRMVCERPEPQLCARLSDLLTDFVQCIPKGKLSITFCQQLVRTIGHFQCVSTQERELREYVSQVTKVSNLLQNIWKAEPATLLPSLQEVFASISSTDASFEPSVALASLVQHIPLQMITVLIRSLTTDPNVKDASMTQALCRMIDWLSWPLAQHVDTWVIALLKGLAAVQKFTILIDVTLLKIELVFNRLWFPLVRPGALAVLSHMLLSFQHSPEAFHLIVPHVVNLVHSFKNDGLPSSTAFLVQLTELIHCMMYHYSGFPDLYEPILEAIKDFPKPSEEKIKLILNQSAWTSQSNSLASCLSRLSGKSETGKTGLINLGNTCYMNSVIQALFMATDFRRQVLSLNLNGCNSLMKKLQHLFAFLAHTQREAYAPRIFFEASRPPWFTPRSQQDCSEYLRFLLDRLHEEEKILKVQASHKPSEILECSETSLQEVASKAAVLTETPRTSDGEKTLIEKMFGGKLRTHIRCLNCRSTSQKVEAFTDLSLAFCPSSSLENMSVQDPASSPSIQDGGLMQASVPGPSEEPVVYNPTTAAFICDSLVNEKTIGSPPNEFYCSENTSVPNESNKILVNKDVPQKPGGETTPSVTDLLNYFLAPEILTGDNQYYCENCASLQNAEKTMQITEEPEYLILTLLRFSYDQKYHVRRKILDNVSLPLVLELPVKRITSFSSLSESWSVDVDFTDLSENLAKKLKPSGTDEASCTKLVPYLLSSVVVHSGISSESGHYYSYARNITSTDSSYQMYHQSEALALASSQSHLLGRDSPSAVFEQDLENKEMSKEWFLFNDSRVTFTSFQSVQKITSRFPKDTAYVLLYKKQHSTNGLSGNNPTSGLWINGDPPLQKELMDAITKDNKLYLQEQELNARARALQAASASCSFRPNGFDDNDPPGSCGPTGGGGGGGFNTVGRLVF
How it was run: as §1

USP39 = biological target: T3, USP39 (UniProt Q53GS9)
T3 sequence (whole entry): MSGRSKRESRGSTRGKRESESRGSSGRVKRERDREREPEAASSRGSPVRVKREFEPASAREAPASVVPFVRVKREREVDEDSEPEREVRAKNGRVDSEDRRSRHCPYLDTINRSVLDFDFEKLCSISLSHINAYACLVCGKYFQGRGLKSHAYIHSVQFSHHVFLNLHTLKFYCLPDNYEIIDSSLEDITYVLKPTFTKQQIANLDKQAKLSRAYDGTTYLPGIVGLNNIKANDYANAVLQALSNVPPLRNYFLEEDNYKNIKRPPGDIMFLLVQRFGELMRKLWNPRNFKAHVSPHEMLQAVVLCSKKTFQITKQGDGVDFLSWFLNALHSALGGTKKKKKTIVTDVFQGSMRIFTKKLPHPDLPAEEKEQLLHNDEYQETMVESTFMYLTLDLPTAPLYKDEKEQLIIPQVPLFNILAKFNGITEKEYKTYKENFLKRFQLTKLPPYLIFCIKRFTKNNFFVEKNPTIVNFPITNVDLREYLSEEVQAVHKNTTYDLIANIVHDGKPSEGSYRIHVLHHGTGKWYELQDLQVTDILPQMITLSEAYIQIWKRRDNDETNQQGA
How it was run: as §1

USP4 = biological target: T4, USP4 (UniProt Q13107)
T4 sequence (whole entry): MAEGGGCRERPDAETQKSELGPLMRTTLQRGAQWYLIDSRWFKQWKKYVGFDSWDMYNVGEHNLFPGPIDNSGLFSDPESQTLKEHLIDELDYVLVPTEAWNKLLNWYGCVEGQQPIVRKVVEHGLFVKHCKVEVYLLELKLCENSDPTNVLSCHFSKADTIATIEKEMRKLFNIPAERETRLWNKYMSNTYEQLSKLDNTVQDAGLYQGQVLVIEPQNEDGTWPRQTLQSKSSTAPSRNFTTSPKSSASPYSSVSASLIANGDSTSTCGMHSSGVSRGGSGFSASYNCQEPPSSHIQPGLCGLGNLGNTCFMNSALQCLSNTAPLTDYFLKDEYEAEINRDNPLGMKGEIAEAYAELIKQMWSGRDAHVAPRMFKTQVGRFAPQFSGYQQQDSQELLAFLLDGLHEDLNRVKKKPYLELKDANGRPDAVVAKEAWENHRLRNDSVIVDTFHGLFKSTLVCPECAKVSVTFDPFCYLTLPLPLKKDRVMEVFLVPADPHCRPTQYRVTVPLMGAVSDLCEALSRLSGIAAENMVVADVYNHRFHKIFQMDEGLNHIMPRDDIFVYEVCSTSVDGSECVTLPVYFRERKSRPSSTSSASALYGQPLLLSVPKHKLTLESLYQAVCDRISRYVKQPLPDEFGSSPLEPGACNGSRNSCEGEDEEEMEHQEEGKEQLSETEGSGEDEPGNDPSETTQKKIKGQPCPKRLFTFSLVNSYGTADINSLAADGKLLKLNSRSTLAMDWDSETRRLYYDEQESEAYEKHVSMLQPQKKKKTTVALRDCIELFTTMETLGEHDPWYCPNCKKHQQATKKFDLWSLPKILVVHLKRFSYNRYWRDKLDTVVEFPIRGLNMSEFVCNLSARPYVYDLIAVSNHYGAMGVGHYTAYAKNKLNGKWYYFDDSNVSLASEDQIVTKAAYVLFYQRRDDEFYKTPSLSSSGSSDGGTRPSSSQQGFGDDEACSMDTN
How it was run: as §1

Measured: log2 ratio of Biotin-Ahx-Ub-VS probe labelling

Sequence of USP34 (Q70CQ2 whole entry, the tested form may be a part): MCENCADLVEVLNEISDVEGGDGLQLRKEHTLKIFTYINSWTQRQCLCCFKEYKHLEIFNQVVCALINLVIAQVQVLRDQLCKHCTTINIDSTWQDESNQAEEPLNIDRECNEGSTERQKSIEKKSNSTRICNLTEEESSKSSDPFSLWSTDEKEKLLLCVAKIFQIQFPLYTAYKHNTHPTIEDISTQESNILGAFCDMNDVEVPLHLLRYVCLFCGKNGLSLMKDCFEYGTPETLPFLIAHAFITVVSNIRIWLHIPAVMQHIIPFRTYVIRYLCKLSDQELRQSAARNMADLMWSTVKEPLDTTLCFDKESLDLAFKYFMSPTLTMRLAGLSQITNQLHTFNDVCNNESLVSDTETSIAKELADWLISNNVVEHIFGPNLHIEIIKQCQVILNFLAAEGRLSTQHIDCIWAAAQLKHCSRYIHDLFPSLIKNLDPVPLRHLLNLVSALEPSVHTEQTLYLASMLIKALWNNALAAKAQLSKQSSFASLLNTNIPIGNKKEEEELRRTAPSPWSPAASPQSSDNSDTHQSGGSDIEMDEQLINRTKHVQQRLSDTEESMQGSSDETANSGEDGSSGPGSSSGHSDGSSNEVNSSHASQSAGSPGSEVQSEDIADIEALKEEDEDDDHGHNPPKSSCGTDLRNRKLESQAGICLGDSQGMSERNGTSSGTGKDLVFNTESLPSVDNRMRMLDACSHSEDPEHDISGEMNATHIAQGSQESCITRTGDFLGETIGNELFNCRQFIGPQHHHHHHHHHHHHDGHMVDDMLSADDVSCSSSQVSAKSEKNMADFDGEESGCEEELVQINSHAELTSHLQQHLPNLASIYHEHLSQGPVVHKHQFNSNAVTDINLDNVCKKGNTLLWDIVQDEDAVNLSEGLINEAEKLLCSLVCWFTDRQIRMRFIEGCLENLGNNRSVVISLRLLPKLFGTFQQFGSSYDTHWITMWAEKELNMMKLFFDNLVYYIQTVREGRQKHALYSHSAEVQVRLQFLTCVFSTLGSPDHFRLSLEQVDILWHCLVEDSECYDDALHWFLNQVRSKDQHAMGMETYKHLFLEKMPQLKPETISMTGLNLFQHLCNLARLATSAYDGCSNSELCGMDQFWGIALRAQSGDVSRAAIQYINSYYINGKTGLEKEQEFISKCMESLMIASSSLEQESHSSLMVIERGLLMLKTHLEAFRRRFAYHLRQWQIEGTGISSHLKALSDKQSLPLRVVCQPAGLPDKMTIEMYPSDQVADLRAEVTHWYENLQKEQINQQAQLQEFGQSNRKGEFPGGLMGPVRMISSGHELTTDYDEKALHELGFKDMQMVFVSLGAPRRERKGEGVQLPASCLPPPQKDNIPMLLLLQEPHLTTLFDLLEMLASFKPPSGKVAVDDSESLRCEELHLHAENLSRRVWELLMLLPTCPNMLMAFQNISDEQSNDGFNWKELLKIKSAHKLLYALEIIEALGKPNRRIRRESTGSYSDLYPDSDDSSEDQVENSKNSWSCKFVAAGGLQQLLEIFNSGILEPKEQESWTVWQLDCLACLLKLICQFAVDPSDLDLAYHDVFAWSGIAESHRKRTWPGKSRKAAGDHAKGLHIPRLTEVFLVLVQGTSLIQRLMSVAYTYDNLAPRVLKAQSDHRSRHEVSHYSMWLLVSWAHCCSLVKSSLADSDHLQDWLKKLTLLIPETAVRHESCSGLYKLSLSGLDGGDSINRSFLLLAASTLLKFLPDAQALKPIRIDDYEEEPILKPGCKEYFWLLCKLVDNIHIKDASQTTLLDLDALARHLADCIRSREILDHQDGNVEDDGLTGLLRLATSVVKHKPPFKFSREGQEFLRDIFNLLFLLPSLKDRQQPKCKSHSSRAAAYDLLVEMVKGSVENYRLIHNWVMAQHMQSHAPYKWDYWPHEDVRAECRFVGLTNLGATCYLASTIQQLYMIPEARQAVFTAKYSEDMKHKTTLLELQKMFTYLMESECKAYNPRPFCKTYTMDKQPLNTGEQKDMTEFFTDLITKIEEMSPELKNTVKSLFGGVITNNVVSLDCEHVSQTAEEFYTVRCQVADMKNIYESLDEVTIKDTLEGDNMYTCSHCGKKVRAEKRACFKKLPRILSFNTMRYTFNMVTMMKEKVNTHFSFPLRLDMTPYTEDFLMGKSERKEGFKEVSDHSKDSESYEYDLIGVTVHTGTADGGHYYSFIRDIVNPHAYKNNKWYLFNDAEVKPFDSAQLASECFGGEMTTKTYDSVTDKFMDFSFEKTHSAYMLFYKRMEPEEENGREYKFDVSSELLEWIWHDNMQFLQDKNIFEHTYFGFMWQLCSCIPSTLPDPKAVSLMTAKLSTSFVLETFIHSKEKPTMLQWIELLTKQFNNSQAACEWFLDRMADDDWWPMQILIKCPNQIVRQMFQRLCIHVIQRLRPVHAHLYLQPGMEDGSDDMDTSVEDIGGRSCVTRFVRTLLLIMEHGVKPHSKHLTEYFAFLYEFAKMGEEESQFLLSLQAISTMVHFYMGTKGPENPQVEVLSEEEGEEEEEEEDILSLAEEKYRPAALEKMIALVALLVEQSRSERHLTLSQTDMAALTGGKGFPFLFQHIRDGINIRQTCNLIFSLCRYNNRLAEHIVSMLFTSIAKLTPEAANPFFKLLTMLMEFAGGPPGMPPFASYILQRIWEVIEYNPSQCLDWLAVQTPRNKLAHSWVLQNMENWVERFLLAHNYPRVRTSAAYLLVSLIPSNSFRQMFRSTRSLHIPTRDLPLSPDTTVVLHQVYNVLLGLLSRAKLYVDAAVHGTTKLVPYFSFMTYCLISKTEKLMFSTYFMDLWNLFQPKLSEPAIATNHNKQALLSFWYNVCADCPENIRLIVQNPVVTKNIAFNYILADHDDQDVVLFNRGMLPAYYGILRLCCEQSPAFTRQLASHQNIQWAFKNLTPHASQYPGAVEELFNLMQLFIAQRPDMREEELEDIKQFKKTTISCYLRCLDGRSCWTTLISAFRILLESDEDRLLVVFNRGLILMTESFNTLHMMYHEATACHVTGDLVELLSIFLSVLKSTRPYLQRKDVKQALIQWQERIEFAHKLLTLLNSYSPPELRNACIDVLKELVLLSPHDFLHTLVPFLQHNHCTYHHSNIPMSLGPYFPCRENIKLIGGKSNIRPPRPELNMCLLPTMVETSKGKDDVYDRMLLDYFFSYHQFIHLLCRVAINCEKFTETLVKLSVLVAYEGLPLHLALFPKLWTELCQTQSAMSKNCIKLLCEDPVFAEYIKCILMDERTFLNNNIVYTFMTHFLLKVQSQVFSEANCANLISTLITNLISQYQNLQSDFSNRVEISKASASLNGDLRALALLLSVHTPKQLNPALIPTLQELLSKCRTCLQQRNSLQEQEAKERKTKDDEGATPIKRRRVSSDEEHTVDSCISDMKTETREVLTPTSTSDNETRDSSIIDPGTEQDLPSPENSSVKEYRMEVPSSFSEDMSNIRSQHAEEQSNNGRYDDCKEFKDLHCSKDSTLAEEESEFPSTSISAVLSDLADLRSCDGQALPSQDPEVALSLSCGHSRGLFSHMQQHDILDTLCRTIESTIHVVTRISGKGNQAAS

CNC(=O)Cn1cc(NC(=O)CCl)cn1
inactive: USP34 -0.0314 | USP36 -0.0542 | USP38 -0.0407 | USP39 0.234 | USP4 -0.0895
